PubChem BioAssay AID504833 (Johns Hopkins Ion Channel Center, 2011)
Among all 2,500 compounds or so, about 2,200 (88%) were called active.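 The calls were made as follows: active = primary screen active, with duplicate mean activation above negative control mean plus 3 SD (cut at about 11% in these data); inactive = the rest.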 So high a share suggests a set chosen from earlier hits. The list is a sample of the results.

These compounds were tested against High affinity choline transporter 1 (Homo sapiens) (UniProt Q9GZV3) (assay: CHT activators, confirmation, cell-based, membrane potential dye, duplicate (AID 504833)). Conditions: CHT-expressing cells, membrane potential dye fluorescence (FDSS); at 10 µM; stronger effect = higher value; % of choline EC20–EC90 response window; HEK293 expressing CHT LV-AA mutant; choline added at its EC20.
High affinity choline transporter 1 (Homo sapiens), sequence (Q9GZV3 whole entry, looked up): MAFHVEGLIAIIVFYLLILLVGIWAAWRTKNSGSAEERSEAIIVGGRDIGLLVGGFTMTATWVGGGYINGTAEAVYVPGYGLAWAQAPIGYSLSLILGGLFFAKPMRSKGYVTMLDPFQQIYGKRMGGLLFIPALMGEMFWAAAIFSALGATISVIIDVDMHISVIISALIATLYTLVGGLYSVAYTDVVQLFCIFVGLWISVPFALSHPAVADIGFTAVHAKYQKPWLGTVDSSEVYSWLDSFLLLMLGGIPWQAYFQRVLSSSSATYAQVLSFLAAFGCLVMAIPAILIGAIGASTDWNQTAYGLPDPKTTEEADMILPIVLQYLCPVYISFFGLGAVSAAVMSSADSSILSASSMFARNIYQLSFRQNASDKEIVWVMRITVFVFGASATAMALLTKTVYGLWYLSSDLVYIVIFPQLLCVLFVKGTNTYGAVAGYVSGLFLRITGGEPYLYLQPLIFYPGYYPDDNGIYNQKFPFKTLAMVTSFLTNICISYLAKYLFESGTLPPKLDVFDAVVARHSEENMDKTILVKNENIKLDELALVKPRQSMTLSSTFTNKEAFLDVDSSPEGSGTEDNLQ

activation, active:
C[C@H]1CCC(=O)N([C@H](CSc2ccccc2)Cc2ccccc2)CC1 12%, COc1cc2c(cc1OC)C(Nc1ccc(S(N)(=O)=O)cc1)=NC(C)(C)C2 71.7%, COc1cc2c(cc1OC)C(c1cccc([N+](=O)[O-])c1)=NCC2 68.6%, CCOC(=O)c1cn(CC)c2cc(F)c(F)cc2c1=O 50.9%, CC(Sc1nc2ccccc2c(=O)n1Cc1ccco1)C(=O)c1ccccc1 (stereo unspecified) 16.9%, Cc1nc2ccccc2c(=O)n1CCCn1ccnc1 22.6%, CC(C)CC(COCc1ccc(Cl)cc1)N1CCN(C(=O)c2ccc(C(F)(F)F)cc2)CCC1=O (stereo unspecified) 33.6%, COc1nc(N=C(N)N)nc2c(C)cccc12 40.5%, CCCCCCCCCCOC(=O)Cn1c(COc2ccc(C)cc2)[n+](C)c2ccccc21 49.5%, COC(=O)c1ccc(C(NC(=O)OCc2ccccc2)/C(C)=C/[C@@H](C)C(=O)NCc2ccc(OC)c(OC)c2)cc1 (stereo partly specified) 22.6%, CN1CCN(c2nc(Nc3ccc(O)cc3)nc3ccccc23)CC1 44.2%, COc1ccc2c(c1)cc1n2CCN=C1NN 49%, COC(=O)c1sc(C(F)(F)F)c(-c2ccccc2)c1S(=O)(=O)N(C)C 27.1%, O=C(c1ccc(F)c(S(=O)(=O)N2CCOCC2)c1)N(CCc1ccccc1)Cc1ccccc1 19.7%, CCOC(=O)c1cccnc1NC(=O)c1ccncc1 35.3%, COc1cccc(C(=O)NC(=O)Nc2nc(C)cc(C(F)(F)F)n2)c1 49.4%, Cc1nnc(C)c2c(C)n(N)c(C)c12 19.2%, Cc1c(CCOC(=O)CC23CC4CC(CC(C)(C4)C2)C3)sc[n+]1Cc1ccc([N+](=O)[O-])cc1 26.9%, COc1ccc(Cn2c(-c3ccc(Cl)cc3)c[n+]3ccccc23)cc1 73.3%, Cc1cc(NC(=O)c2cnn3cccnc23)n(-c2ccccc2)n1 52.8%, O=C(Nc1ccncc1)c1ccc(Cl)c([N+](=O)[O-])c1 35.4%, Clc1ccc(COn2c(-c3ccc(Cl)cc3Cl)nc3ncccc32)cc1 36.3%, CN1CCN(c2cc3c(cc2F)c(=O)c(C(=O)O)cn3CCF)CC1 63.4%, O=C(Nc1ccccc1N1CCN(c2ccccc2)CC1)c1cccc(F)c1 36.2%, Nc1ccccc1SCc1cc([N+](=O)[O-])cc2c1OCOC2 33.2%, CCCCCCCCCCOC(=O)Cn1c(COc2cccc(OC)c2)[n+](C)c2ccccc21 63.2%, C=CCNc1nnc(C)c2ccccc12 55.7%, Cc1ccc2c(c1)N(CC(=O)N(Cc1ccccn1)Cc1ccco1)C(=O)C(C(C)C)O2 (stereo unspecified) 30.6%, Cn1c(=O)[nH]c(=O)c2c1nc(N1CCN(CCO)CC1)n2CCSc1nc2ccccc2s1 69.4%, Cc1nc(N=C(N)N)nc2c(C)cccc12 49.8%, COc1ccc(Nc2nnc(C)c3ccccc23)cc1 38.3%, CN1CCc2c(sc3c2c(NCc2ccco2)nc2nnnn23)C1 73.5%, Cc1ccc(-n2c(C)cc(/C=N\NC(=O)CC(=O)NC(C)C)c2C)cc1 33.2%, CC(=O)N1CC[n+]2c(-c3ccc([N+](=O)[O-])cc3)csc21 38.1%, CN(C)/C=C/C(=O)c1cnc2sccn2c1=O 42.8%, Cn1c(=NC(=O)c2cnccn2)sc2ccccc21 55.7%, CN(C)c1ccnc(Nc2ccc(F)cc2)c1C#N 52.3%, O=C1c2ccccc2C(=O)c2c1cccc2N1CCN(CCO)CC1 47.2%, CCCCN(CCCC)CC(O)Cn1c2ccccc2c(=O)c2ccccc21 (stereo unspecified) 44.6%, Cc1cccn2c(=O)c3cc(C#N)c(=O)n(CCCN4CCOCC4)c3nc12 42.7%, CCCCn1c(N)c(N(CCC(C)C)C(=O)c2ccc(COc3ccccc3)o2)c(=O)[nH]c1=O 24.5%

activation, inactive:
Cc1ccccc1C(=O)NCC(c1ccco1)N1CCc2ccccc21 (stereo unspecified) 9.36%, CC1=CC(C)(C)N(C(=O)CSc2nnc(-c3ccccc3)o2)c2ccc(C)cc21 7.25%, Cc1c(C)c2c(OCC(=O)N[C@@H](C(=O)O)c3ccccc3)cc3c(c2oc1=O)CCC(C)(C)O3 7.79%, COc1ccc2nc(/N=C(\N)NC(=O)Nc3ccccc3)nc(C)c2c1 6.06%, Cc1nc2c(-c3ccccc3)c(C)[nH]n2c(=O)c1Cl 8.04%
